# Records with an inconclusive call do not appear. A call without a number means that no potency is given here. Active and inactive are the calls of the source. Calls follow the shape of the dose curve; as a rule, active = well fitted cell-killing curve with a large enough effect; inconclusive = small, poorly fitted or top-dose-only effect, or effect the other way; inactive = flat fitted curve, though single readings scatter.
# Test: Compound cytotoxicity measured by an ATP content assay as a counter-screen for lead compounds in human astrocytes
# Conditions: human astrocytes viability, ATP luminescence; series mostly up to 46.1 µM
# Description: National Center for Advancing Translational Sciences [NCATS] Johns Hopkins University School of Medicine Florida State University Assay Overview: Many compounds can cause cytotoxicity at high compound concentrations. […] The compound cytotoxicity may also cause side effects or toxicity in human. Thus, the compound cytotoxicity needs to be measured in each cell type and each compound incubation time - same as these in the compound screening assay. The compound cytotoxicity can be measured by cell viability assays such as the ATP content assay. We use an ATP content assay kit for cell viability measurement. It measures ATP content (level) in human astrocytes using a luminescence readout that is proportional to viable cell numbers. Decrease in the luminescence signal after the compound treatment indicates reduced cell viability and cell death caused by compound treatment.
# Assay Protocol Summary: The medium for astrocytes contains AM basal medium (ScienCell, Cat.# 1801), AGS (ScienCell, Cat.# 1801), 10% FBS, and 1% Pen/Strep. The ATP content assay kit (PerkinElmer, Cat.# 6016731) was used to determine cell viability. The reagent was reconstituted and prepared as described by the manufacturer. Cells were seeded in 384- or 1536-well assay plates and cultured at 37 C with 5% CO2 for 16 to 20 hours. The typical cell seeding density in the 1536-well plate assay is 350 cells/well in 3 ul medium for astrocytes in the tissue cultured treated/PDL coated plates. Compounds were added to cells and incubated for a specific time such as 6, 24, or 72 hours before addition of the reagent mixture of the ATP content assay kit at 1:1 ratio. After incubation at room temperature for 10 minutes, the luminescence intensity in assay plates was measured using a ViewLux plate reader (PerkinElmer). […] The percentage inhibitions of the decreased cell viability by small molecules were then calculated that indicate compound cytotoxicity.
row,Compound,Potency
1,O=C(c1ccccc1)c1ccc2n1CCC2C(=O)O (stereo not given),inactive
2,O=C1c2ccccc2C(=O)c2c1ccc(O)c2O,inactive
3,Oc1ccc(/C=C/c2cc(O)cc(O)c2)cc1,10900 nM (active)
4,O=c1c2ccccc2nc2n1CCc1c-2[nH]c2ccccc12,inactive
5,CCCCCCOc1ccccc1C(N)=O,inactive
6,Nc1nc2ccc([N+](=O)[O-])cc2s1,inactive
7,CC1(C)OC2=C(C(=O)c3ccccc3C2=O)[C@H](NCc2ccccc2)[C@H]1O,8910 nM (active)
8,Cc1nc(N)sc1-c1ccnc(Nc2ccc(N3CCOCC3)cc2)n1,inactive
9,O=C(O)c1ccccc1Nc1cccc(C(F)(F)F)c1,inactive
10,O=C(O)Cc1ccc(-c2ccccc2)cc1,inactive
11,CC(C)c1ccc2oc3nc(N)c(C(=O)O)cc3c(=O)c2c1,2750 nM (active)
12,CCCC(=O)OC[C@@H](OC(=O)CCC)[C@@H](OC(=O)CCC)[C@H](Cn1c2nc(=O)[nH]c(=O)c-2nc2cc(C)c(C)cc21)OC(=O)CCC,inactive
13,O=c1oc2cc(O)ccc2s1,inactive
14,CCCCC1C(=O)N(c2ccccc2)N(c2ccc(O)cc2)C1=O (stereo not given),inactive
15,CCCS(=O)c1ccc2nc(NC(=O)OC)[nH]c2c1 (stereo not given),inactive
16,CC(=O)OC(C)OC(=O)C(C)c1ccc(-c2ccccc2)c(F)c1 (stereo not given),inactive
17,Nc1ncnc2c1ncn2[C@@H]1O[C@@H](CO)[C@H](O)[C@H]1O,inactive
18,CCOC1OC(=O)C[C@H]1NC(=O)[C@@H]1CCCN1C(=O)[C@@H](NC(=O)c1ccc(N)c(Cl)c1)C(C)(C)C (stereo not given in full),inactive
19,CCCCCCCCCCCC(=O)[O][Sn]([CH2]CCC)([CH2]CCC)[O]C(=O)CCCCCCCCCCC,inactive
20,O=C(C=CC=Cc1ccc2c(c1)OCO2)N1CCCCC1,inactive

row,Compound,Potency
1,O=C1C[C@@H](c2ccc(O)cc2)Oc2cc(O)cc(O)c21,inactive
2,CCCCCNC(=O)N1CCC(CN(Cc2ccc(Cl)cc2)Cc2ccc([N+](=O)[O-])s2)C1 (stereo not given),inactive
3,O=C(Nc1ccc(C(=O)O)c(O)c1)c1ccccc1,inactive
4,CN(C)c1ccc(N=NS(=O)(=O)O)cc1,inactive
5,CC(=O)Oc1cccc2c1C(=O)c1c(OC(C)=O)cc(C(=O)O)cc1C2=O,inactive
6,Cc1c(N)c(=O)n(-c2ccccc2)n1C,inactive
7,O=C(Nc1ccc([N+](=O)[O-])cc1Cl)c1cc(Cl)ccc1O,1090 nM (active)
8,O=C(O)c1ccccc1NCCc1ccccc1,inactive
9,O=C(Nc1cc2cc[nH]c2cn1)c1ccccc1,489 nM (active)
10,COc1cc2nc(-c3ccc(N4CCN(C)CC4)cc3)nc(NCCN3CCOCC3)c2cc1OC,inactive
11,O=C(/C=C/c1ccc(O)cc1)c1ccc(O)cc1O,inactive
12,O=C1C(Cl)=C(NCCN2CCOCC2)C(=O)c2ncccc21,7740 nM (active)
13,c1ccc2[nH]c(-c3cscn3)nc2c1,inactive
14,O=c1cc(-c2ccccc2)oc2cc(O)cc(O)c12,inactive
15,CN1CC(=O)N2C(Cc3c([nH]c4ccccc34)[C@H]2c2ccc3c(c2)OCO3)C1=O (stereo not given in full),inactive
16,CC(C)(C)COc1ccc(-n2cc(C(=O)O)cn2)cc1C#N,inactive
17,COCCn1c2c([n+](Cc3cnccn3)c1C)C(=O)c1ccccc1C2=O,138 nM (active)
18,Nc1ccc(N=Nc2ccccc2)c(N)n1,inactive
19,N#CC1(c2ccc(NC(=O)c3cccnc3NCc3ccncc3)cc2)CCCC1,inactive
20,O=C(O)[C@H](CC(=O)N1C[C@@H]2CCCC[C@H]2C1)Cc1ccccc1,inactive

# Reference: PubChem BioAssay AID1224861 (National Center for Advancing Translational Sciences (NCATS), 2016)
